According to the supplement of paper PMC6555819:

tested on: RARa homodimer (NR concentration 270 nM); assay: PBM binding z-score (relative to random genomic background probes); higher = stronger binding; sequences stand for … in GC…GCGATTGACAGCGTAGAATGAAGG
Method in brief: (§1)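 Each nuclear receptor dimer, without ligand, was incubated for 1 h on custom Agilent 4×180K protein-binding microarrays. Binding was detected with antibodies against each partner (one per run), and scanned fluorescence was regression-normalized. The binding z-scores are referenced to random human genomic background probes.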

Sequence | PBM binding z-score
CCGACTGGGCCAAAGGTTACCATACTCAGTACGA | 0.224
AGTAAAAGTTCATCTAGGTAACGTAAGATATGCT | 1.46
CCTTACGGGTCACTGACAGGTTATATCATTTGGA | 0.665
GCGACTGGGGCATCAGCAGCTTACCATAACTTAA | -0.449
GCTGCTAGGTCAACTAATGGTCAGCTAAAGCTCG | -0.116
CCTACTGGGCCACGAAGGGTCATTGATTCAGTGA | 0.673
ACAGACAGGTGATGAAGGTAACTAAGGCTATCAT | 0.0422
TCTTGTAGATCAAGCAGGTTGAGAAAGCCTGAGT | -0.364
TCTATTAGTTGATTAGGGCGACCGAAACAGCGGA | 1.27
CTACCAAGGTGAGCAAGGTCGTTGATTACTATTC | -0.327
ATCGAAAGGTCGTGAGGTGGGTATACAGAAAGGC | 1.39
CTCGAAAGGTCGCTTGAGGTGAGTATACGGATAA | 0.149
CCTTACGGGTCAAGGCTATAGCACGGGTGGTACG | 0.855
AGAATGAGGTTATTAAGATTAGGGAATTGCGGTC | 0.918
TCTCGGAGGACTCGAAAGGTCAGAGCTCGACATC | -0.0102
ATCTCTAGGTATAGTTCAGTGAAAGATCGATAGA | 1.34
CATACTAGGTCACGAAAGGTCAAAGTCGAATGAC | 4.19
CCTACTGGGCCCAAGGTCATTGATTCCAATGCTC | 0.145
GGAACGATGGCAAGTTGATAGCAGAGTTTGATGG | -0.494
TCTTGTAGATCATAGGTTAAGAAAGCCGAAGCCT | 0.366

Sequence | PBM binding z-score
CGTCCAAGGTCAAAGGCCAGTGAAGAGATGACGG | 0.426
TCATATAGGTAAACAAGTGAAAGTCCGTAAGTTA | 1.3
CCTTACGGGTCACTGACAGGTTATAACATTTGGA | 1.52
ATATGTACGTTATCGGGTCATTCAGTTTGCGCAT | 0.585
CCTTCTGGGCCAAGGTCATTGATCAGTCAAAGCA | -0.215
TCTATTCGTTGAAGGGCAACCGACGAGTCCGTTT | 0.583
CATAGTTGGTCAGGAGGTCACACACCGGATATGA | 1.99
CGTCCAAGGTCAGCAGGTCAGTGATAGCGACGTG | 1.26
AACTCTAGGTAACAAGTTCAGTGAAAGAGAGGAC | 0.522
CCTACTGGGCCATTCAGAGTTCATTGATCATATG | -0.457
CCTACTGGTCCAAAAAGGTCATTGATGCCGATAA | 2.48
AGAATGAGGTTAACATCAGGGAAACAGAATACAT | 0.181
CCTACTGGGCCAAAGGTCATTAATTCCAATGCTC | 2.26
TAGCCTGGGTCAGATCGGGCCAGTATACGCTATA | -0.739
ACAGACAGGTGATGGAGGTAACTCAGGCTATCAT | -0.0178
AGAATGAGGTTATTACGATCAGGGAATTGCGGTC | 1.21
TCCTGTAGATCAATAGAGGTTAAGAAAGTGCGCT | 0.54
ACAGACAGGTGATGAGGGTAACTCAGGCTATCAT | -0.698
GCTGCTAGGACAACTGATGGTCAGCTAAAGCTCG | -1.4
ACTAGCAGGCCAAGTTTGGGTCACTCGAACAAAG | -0.754

tested on: RARb:RXRa (NR concentration 270 nM, RXRa partner concentration 90 nM); assay: as above
Method in brief: as §1

Sequence | PBM binding z-score
CCGACTGGGCCAAAGGTTACCATACTCAGTACGA | 2.22
AGTAAAAGTTCATCTAGGTAACGTAAGATATGCT | 4.72
CCTTACGGGTCACTGACAGGTTATATCATTTGGA | 4.08
GCGACTGGGGCATCAGCAGCTTACCATAACTTAA | 0.116
GCTGCTAGGTCAACTAATGGTCAGCTAAAGCTCG | 4.03
CCTACTGGGCCACGAAGGGTCATTGATTCAGTGA | 2.82
ACAGACAGGTGATGAAGGTAACTAAGGCTATCAT | 0.371
TCTTGTAGATCAAGCAGGTTGAGAAAGCCTGAGT | -0.242
TCTATTAGTTGATTAGGGCGACCGAAACAGCGGA | 0.629
CTACCAAGGTGAGCAAGGTCGTTGATTACTATTC | 1.64
ATCGAAAGGTCGTGAGGTGGGTATACAGAAAGGC | 4.05
CTCGAAAGGTCGCTTGAGGTGAGTATACGGATAA | 3.61
CCTTACGGGTCAAGGCTATAGCACGGGTGGTACG | 3.98
AGAATGAGGTTATTAAGATTAGGGAATTGCGGTC | 1.47
TCTCGGAGGACTCGAAAGGTCAGAGCTCGACATC | 3.62
ATCTCTAGGTATAGTTCAGTGAAAGATCGATAGA | 1.15
CATACTAGGTCACGAAAGGTCAAAGTCGAATGAC | 5.65
CCTACTGGGCCCAAGGTCATTGATTCCAATGCTC | 2.79
GGAACGATGGCAAGTTGATAGCAGAGTTTGATGG | -0.496
TCTTGTAGATCATAGGTTAAGAAAGCCGAAGCCT | 0.882

Sequence | PBM binding z-score
CGTCCAAGGTCAAAGGCCAGTGAAGAGATGACGG | 5.29
TCATATAGGTAAACAAGTGAAAGTCCGTAAGTTA | 0.893
CCTTACGGGTCACTGACAGGTTATAACATTTGGA | 3.9
ATATGTACGTTATCGGGTCATTCAGTTTGCGCAT | 1.93
CCTTCTGGGCCAAGGTCATTGATCAGTCAAAGCA | 3.39
TCTATTCGTTGAAGGGCAACCGACGAGTCCGTTT | 1.56
CATAGTTGGTCAGGAGGTCACACACCGGATATGA | 3.73
CGTCCAAGGTCAGCAGGTCAGTGATAGCGACGTG | 5.45
AACTCTAGGTAACAAGTTCAGTGAAAGAGAGGAC | 1.4
CCTACTGGGCCATTCAGAGTTCATTGATCATATG | 1.82
CCTACTGGTCCAAAAAGGTCATTGATGCCGATAA | 3.94
AGAATGAGGTTAACATCAGGGAAACAGAATACAT | 2.32
CCTACTGGGCCAAAGGTCATTAATTCCAATGCTC | 4.25
TAGCCTGGGTCAGATCGGGCCAGTATACGCTATA | 2.33
ACAGACAGGTGATGGAGGTAACTCAGGCTATCAT | 0.173
AGAATGAGGTTATTACGATCAGGGAATTGCGGTC | 1.42
TCCTGTAGATCAATAGAGGTTAAGAAAGTGCGCT | 0.925
ACAGACAGGTGATGAGGGTAACTCAGGCTATCAT | 0.496
GCTGCTAGGACAACTGATGGTCAGCTAAAGCTCG | 0.341
ACTAGCAGGCCAAGTTTGGGTCACTCGAACAAAG | 1.68
